ChEMBL document CHEMBL1961873, “Compounds: GSK PKIS; Assays: Nanosyn kinase panel” (2012)

Key:
[1] = target: Protein kinase C gamma type (Homo sapiens) (UniProt P05129); conditions: at 1 µM;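 also: each value is an averaged percent inhibition of the enzyme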
[2] = target: T1, Protein kinase C iota type (Homo sapiens) (UniProt P41743); conditions: at 0.1 µM
T1 sequence (whole entry): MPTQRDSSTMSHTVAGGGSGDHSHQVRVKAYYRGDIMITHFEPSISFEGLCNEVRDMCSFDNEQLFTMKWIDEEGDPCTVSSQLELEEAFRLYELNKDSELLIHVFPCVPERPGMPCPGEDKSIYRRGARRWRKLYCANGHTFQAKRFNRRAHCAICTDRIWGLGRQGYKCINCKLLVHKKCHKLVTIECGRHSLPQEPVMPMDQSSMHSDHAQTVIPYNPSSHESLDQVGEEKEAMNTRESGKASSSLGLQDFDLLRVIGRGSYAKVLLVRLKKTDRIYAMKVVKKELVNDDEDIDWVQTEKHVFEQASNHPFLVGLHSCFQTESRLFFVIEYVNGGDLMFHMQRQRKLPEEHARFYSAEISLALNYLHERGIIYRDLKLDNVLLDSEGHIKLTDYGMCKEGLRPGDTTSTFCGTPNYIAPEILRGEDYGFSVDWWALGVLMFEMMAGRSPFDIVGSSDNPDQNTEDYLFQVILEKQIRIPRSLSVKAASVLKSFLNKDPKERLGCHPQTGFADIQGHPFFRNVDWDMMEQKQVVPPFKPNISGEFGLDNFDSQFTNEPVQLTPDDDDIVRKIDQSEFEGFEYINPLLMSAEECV

[3] = target: T1, Protein kinase C iota type (Homo sapiens); conditions: at 1 µM
[4] = target: Protein kinase C theta type (Homo sapiens) (UniProt Q04759); conditions: at 0.1 µM
Sequence of Protein kinase C theta type (Homo sapiens) (Q04759 whole entry, looked up): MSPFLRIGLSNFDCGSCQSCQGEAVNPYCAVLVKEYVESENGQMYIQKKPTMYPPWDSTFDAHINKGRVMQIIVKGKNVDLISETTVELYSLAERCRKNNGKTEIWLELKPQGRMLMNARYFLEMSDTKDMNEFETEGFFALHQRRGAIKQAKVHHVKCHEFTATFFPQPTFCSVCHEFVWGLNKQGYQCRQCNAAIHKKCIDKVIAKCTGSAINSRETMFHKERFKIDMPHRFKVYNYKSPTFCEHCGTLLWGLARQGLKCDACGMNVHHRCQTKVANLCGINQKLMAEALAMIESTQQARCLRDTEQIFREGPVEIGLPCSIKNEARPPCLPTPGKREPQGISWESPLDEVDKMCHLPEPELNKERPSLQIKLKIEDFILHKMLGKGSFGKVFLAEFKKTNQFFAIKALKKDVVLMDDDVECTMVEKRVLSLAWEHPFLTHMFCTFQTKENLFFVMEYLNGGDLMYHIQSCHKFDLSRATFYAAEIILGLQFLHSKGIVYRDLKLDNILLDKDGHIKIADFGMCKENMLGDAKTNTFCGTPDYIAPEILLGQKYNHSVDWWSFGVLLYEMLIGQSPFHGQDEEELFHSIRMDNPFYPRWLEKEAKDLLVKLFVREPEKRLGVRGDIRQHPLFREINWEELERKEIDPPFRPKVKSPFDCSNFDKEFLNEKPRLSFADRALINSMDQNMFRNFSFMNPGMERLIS

[5] = target: Protein kinase C theta type (Homo sapiens) (UniProt Q04759); conditions: at 1 µM
[6] = target: Protein kinase C beta type (Homo sapiens) (UniProt P05771); conditions: at 0.1 µM
Sequence of Protein kinase C beta type (Homo sapiens) (P05771 2-671 limits assumed): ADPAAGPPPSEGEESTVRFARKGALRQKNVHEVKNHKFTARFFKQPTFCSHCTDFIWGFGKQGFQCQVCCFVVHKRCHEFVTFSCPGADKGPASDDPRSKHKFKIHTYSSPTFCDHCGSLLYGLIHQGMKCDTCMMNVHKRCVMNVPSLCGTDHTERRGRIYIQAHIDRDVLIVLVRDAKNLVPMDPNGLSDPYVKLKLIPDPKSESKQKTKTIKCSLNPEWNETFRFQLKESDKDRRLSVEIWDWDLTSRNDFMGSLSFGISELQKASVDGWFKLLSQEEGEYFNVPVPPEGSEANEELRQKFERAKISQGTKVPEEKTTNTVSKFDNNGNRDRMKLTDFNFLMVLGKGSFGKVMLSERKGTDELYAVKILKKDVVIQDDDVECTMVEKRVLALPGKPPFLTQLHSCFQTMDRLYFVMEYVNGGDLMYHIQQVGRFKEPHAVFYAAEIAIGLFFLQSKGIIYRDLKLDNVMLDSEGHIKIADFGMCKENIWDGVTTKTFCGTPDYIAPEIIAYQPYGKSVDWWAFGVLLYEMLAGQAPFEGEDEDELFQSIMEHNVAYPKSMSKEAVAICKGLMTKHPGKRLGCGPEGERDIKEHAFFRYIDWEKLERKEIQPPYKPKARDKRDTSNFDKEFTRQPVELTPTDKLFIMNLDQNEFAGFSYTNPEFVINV

[7] = target: Protein kinase C beta type (Homo sapiens) (UniProt P05771); conditions: at 1 µM
[8] = target: T2, Serine/threonine-protein kinase D1 (Homo sapiens) (UniProt Q15139); conditions: at 0.1 µM
T2 sequence (whole entry): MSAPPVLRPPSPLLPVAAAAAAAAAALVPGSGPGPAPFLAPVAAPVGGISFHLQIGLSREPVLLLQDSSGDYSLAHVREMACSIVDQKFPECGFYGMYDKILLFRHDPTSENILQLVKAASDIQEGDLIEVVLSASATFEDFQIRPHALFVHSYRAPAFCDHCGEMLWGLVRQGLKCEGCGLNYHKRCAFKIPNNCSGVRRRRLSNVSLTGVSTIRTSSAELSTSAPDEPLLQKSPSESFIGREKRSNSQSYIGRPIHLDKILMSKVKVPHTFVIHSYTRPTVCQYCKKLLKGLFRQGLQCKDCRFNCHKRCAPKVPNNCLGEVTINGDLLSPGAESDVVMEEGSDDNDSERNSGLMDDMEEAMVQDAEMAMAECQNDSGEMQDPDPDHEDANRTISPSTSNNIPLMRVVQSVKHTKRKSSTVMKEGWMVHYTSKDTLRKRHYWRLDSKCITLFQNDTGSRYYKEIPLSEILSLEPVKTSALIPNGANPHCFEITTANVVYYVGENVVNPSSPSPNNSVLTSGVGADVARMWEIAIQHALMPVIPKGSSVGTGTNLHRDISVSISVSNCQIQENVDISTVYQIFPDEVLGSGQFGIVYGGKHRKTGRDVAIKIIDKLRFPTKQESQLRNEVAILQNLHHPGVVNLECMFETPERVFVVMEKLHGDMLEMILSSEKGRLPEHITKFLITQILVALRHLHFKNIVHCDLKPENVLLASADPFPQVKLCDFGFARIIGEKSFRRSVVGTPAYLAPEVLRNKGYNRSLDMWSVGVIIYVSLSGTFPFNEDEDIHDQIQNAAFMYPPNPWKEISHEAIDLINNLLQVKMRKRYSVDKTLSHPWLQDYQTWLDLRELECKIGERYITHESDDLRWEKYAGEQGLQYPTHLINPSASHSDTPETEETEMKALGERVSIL

[9] = target: T2, Serine/threonine-protein kinase D1 (Homo sapiens); conditions: at 1 µM
[10] = target: T3, Serine/threonine-protein kinase D2 (Homo sapiens) (UniProt Q9BZL6); conditions: at 0.1 µM
T3 sequence (whole entry): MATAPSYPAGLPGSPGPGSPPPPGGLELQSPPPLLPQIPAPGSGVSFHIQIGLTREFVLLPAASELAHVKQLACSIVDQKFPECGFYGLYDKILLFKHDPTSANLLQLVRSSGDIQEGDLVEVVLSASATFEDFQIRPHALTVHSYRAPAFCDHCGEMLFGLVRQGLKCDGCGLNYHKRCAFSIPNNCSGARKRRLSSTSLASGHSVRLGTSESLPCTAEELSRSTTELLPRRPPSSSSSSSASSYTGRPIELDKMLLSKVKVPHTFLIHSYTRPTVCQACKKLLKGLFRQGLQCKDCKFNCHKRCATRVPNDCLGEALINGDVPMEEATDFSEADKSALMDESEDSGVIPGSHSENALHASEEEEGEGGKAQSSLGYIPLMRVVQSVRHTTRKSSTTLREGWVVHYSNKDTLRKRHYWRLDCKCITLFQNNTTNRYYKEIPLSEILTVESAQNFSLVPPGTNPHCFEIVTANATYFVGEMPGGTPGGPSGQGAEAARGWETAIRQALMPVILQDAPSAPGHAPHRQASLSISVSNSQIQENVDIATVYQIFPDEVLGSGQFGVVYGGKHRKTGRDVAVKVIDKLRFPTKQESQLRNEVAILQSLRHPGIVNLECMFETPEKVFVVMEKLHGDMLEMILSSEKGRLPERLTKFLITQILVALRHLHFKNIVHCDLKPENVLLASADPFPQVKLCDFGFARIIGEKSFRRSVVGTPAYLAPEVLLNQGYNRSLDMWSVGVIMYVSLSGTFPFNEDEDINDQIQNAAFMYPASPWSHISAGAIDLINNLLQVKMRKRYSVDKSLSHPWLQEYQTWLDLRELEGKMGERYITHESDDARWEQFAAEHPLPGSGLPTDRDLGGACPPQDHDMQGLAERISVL

[11] = target: T3, Serine/threonine-protein kinase D2 (Homo sapiens); conditions: at 1 µM
[12] = target: T4, Serine/threonine-protein kinase D3 (Homo sapiens) (UniProt O94806); conditions: at 0.1 µM
T4 sequence (whole entry): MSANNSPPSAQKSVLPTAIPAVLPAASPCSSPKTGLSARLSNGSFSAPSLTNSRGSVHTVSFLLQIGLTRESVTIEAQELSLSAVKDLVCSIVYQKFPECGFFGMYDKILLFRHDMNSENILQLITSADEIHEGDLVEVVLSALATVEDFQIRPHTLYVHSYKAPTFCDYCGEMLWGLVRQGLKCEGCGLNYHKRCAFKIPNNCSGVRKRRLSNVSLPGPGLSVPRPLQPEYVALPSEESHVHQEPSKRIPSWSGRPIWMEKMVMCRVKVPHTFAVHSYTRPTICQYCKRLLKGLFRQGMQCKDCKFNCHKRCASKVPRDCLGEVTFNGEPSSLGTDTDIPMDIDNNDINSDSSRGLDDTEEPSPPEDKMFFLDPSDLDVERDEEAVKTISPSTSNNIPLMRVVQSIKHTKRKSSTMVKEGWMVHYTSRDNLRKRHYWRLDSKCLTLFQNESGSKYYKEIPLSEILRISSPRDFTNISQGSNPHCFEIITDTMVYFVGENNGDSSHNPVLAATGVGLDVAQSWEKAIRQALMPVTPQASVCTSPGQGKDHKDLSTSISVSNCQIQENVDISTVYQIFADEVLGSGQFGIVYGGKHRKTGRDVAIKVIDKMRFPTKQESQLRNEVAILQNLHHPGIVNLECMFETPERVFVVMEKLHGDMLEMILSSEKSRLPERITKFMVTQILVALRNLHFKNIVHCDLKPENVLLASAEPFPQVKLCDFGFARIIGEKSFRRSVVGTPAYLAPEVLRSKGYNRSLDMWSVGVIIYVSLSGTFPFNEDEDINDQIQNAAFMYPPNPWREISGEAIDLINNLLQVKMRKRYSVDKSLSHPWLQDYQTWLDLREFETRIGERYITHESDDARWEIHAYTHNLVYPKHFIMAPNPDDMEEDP

[13] = target: T4, Serine/threonine-protein kinase D3 (Homo sapiens); conditions: at 1 µM
[14] = target: T5, cGMP-dependent protein kinase 1 (Homo sapiens) (UniProt Q13976); conditions: at 0.1 µM
T5 sequence (whole entry): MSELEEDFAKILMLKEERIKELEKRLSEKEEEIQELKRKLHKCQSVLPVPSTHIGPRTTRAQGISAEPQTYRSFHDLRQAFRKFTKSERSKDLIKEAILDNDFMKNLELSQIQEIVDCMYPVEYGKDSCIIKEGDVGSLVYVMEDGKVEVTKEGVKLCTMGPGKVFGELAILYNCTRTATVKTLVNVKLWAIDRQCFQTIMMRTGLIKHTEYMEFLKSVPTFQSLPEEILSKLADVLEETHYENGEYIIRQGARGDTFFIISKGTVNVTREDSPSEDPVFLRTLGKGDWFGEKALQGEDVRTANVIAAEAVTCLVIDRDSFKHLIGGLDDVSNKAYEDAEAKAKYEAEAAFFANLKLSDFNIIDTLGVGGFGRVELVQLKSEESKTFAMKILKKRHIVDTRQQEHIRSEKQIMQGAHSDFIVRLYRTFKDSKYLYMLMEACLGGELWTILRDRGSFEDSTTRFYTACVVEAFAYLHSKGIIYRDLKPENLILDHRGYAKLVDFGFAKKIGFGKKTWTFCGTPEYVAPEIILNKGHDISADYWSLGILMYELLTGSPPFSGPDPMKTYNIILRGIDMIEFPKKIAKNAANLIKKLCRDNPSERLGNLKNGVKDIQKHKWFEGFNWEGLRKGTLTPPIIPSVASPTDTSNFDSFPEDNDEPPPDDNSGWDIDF

[15] = target: T5, cGMP-dependent protein kinase 1 (Homo sapiens); conditions: at 1 µM
[16] = target: T6, cGMP-dependent protein kinase 2 (Homo sapiens) (UniProt Q13237); conditions: at 0.1 µM
T6 sequence (whole entry): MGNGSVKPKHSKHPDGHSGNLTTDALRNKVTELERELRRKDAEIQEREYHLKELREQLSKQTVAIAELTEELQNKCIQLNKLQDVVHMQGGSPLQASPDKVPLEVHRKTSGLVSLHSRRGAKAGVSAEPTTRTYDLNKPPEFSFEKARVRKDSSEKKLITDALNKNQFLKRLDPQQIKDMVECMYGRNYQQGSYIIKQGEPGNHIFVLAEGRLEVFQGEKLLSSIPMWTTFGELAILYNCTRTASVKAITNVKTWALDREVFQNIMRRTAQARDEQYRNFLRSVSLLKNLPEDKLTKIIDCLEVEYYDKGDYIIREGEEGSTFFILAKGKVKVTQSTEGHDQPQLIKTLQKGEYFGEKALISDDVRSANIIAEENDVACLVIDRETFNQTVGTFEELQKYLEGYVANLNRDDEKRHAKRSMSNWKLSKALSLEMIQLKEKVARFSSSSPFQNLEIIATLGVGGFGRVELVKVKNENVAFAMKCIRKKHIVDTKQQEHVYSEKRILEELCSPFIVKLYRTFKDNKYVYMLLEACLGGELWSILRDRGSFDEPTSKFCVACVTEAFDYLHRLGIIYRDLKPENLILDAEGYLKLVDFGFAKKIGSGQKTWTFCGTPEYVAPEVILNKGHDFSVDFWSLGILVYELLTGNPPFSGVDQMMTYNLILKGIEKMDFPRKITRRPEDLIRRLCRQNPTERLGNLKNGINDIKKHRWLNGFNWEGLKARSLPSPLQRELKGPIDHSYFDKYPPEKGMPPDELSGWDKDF

[17] = target: T6, cGMP-dependent protein kinase 2 (Homo sapiens); conditions: at 1 µM
[18] = target: T7, cAMP-dependent protein kinase catalytic subunit PRKX (Homo sapiens) (UniProt P51817); conditions: at 0.1 µM
T7 sequence (whole entry): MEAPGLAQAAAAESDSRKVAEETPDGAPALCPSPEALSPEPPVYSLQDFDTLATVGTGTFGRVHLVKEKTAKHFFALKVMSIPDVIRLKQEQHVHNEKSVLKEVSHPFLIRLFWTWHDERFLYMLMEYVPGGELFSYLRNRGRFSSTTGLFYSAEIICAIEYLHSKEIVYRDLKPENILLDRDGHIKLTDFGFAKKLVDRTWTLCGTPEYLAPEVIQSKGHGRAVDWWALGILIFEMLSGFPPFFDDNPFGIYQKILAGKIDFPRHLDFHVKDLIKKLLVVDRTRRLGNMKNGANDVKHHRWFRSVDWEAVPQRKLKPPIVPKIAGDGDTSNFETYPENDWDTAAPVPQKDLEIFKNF

[19] = target: T7, cAMP-dependent protein kinase catalytic subunit PRKX (Homo sapiens); conditions: at 1 µM
[20] = target: Rho-associated protein kinase 1 (Homo sapiens) (UniProt Q13464); conditions: at 0.1 µM;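 also: values are mean percent inhibition of ROCK1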
Sequence of Rho-associated protein kinase 1 (Homo sapiens) (Q13464 2-1354 limits assumed): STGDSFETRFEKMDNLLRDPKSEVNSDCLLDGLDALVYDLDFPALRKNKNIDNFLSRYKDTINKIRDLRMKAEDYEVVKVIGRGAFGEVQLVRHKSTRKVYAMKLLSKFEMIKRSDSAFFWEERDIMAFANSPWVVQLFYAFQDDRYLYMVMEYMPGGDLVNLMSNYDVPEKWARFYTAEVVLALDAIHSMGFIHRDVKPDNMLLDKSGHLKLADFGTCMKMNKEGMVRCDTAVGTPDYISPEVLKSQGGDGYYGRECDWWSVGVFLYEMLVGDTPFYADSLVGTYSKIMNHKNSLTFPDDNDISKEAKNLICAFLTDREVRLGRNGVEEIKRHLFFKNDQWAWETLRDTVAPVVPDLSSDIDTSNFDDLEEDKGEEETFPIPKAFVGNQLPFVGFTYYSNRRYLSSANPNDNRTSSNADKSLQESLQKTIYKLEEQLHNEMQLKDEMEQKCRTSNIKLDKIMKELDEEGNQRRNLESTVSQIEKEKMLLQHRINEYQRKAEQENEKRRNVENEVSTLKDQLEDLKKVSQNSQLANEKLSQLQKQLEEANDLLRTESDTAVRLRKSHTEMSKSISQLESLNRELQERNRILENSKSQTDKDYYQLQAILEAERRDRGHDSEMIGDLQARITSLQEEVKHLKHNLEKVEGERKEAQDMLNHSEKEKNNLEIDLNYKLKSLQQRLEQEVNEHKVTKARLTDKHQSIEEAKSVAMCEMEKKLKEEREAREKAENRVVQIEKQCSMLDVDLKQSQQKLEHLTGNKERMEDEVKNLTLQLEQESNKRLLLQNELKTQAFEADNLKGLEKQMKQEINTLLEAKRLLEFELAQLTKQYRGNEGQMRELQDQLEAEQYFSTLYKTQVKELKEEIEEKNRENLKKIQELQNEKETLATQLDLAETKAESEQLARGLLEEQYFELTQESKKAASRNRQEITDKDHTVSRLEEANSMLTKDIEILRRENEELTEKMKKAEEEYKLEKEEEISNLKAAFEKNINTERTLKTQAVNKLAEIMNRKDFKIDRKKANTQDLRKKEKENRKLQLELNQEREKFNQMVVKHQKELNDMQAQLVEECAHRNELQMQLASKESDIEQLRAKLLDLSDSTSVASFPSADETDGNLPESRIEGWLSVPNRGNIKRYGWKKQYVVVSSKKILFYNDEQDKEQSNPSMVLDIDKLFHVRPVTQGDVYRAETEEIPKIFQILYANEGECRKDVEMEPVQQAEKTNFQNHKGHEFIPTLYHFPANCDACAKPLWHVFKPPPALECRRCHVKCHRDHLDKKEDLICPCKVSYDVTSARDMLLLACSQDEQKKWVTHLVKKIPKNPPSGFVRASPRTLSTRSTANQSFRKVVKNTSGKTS

Molecule COc1cc2ncn(-c3cc(OCc4cccs4)c(C(N)=O)s3)c2cc1OC has an inhibition [1] of 6.19%, an inhibition [2] of 2.66% and an inhibition [3] of 0.01%. The inhibition [4] was 1.98%, the inhibition [5] was 6.01% and the inhibition [6] was 2.61%. The inhibition [7] was 4.99%, the inhibition [8] was -0.16% and the inhibition [9] was -1.53%. It also gave an inhibition [10] of -1.61%, an inhibition [11] of -0.96% and an inhibition [12] of -1.14%. For the same molecule, the inhibition [13] was -2.04%, the inhibition [14] was 3.61% and the inhibition [15] was 7.44%. It also gave an inhibition [16] of 3.73%, an inhibition [17] of 6.83% and an inhibition [18] of 3.18%. The inhibition [19] was -3.65% and the inhibition [20] was 2.39%.
For O=C(Nc1n[nH]c2nc(-c3ccco3)ccc12)C1CC1, the inhibition [1] was 3.88%, the inhibition [2] was 1.28% and the inhibition [3] was -0.15%. The inhibition [4] was 0.24%, the inhibition [5] was -0.12% and the inhibition [6] was 0.74%. It also gave an inhibition [7] of 1.21%, an inhibition [8] of 0.7% and an inhibition [9] of 1.4%. For the same molecule, the inhibition [10] was -0.13%, the inhibition [11] was 1.79% and the inhibition [12] was 0.02%. For the same molecule, the inhibition [13] was 1.55%, the inhibition [14] was 2.2% and the inhibition [15] was 4.23%. The inhibition [16] was 0.68%, the inhibition [17] was 3.61% and the inhibition [18] was 2.71%. The inhibition [19] was 3.87% and the inhibition [20] was 1.29%.
